IL1B NFkB pot – enhances IL-1B driven NFkB nuclear translocation; HUVEC IL-1B NFkB p65 nuclear translocation imaging; activation, % at 2 µM; 94,000 compounds, 0.3% hits;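 active means activation above 40%, about the mean plus 3 SD, also judged a hit on visual image review; inconclusive means activation above 40% but not a hit on visual review; inactive means activation not above 40% and no visual hit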;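 further: percent activation is computed from the nuclear over cytoplasmic p65 intensity ratio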
MRP-1 activ – MRP-1 activation. 140,000 compounds, 0.61% hits. AID 799. H69AR cells + doxorubicin, viability rescue, CellTiter-Glo. viability increase, % at 10 µM;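 active means viability gain under doxorubicin at or above a set limit, the compound median plus 3 SD, cut at about 4.7% in these data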;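 further: MRP-1 overexpressing cells given doxorubicin 25 µM after compound pretreatment; 18-22 h compound pretreatment then 72 h with doxorubicin before readout; 0% = doxorubicin-only wells and 100% = vehicle-treated cells without doxorubicin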
NFkB transloc inh – blocks IL-1B driven NFkB nuclear translocation in HUVEC cells; HUVEC IL-1B NFkB p65 nuclear translocation imaging; inhibition, % at 2 µM; 94,000 compounds, 0.43% hits;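 active means inhibition above about 30% together with a positive call from visual inspection of the well image, limit read from the data; inconclusive means inhibition above a set limit but visual check negative; inactive means inhibition not above a set limit, visual check negative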;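 further: nuclear over cytoplasmic p65 intensity ratio measured by imaging; 0% = IL-1B stimulated DMSO wells and 100% = unstimulated DMSO wells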
MRP reversal – compounds reversing MRP-mediated drug resistance. H69AR cells + 2 uM doxorubicin, CellTiter-Glo, 72 h. differential viability (reversal), % at 10 µM. 85,000 compounds, 0.04% hits. AID 602;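 active means viability drop by adding the cancer drug above about 55%, with treated viability meeting a 40% cutoff, limit read from the data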;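 further: viability without doxorubicin minus viability with 2 µM doxorubicin for each compound; larger differential means the compound sensitizes cells more to doxorubicin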
IL1B cytotox – HUVEC cytotoxicity counter-screen, IL-1B stimulated; cell count reduction, % at 2 µM; HUVEC cell count loss, Hoechst imaging; 94,000 compounds, 0.41% hits; AID 845;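 active means cell count reduction more than 3 SD above the screen-wide mean, cut at about 70% in these data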;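 further: normalized per plate to untreated control cells as the no-loss baseline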
SDO1 yeast rescue – sdo1-depleted yeast growth rescue. S. cerevisiae sdo1-depleted JHY4D growth rescue, OD600 30 h; active compounds read high; pdr5 snq2 efflux-pump mutant strain. z-score at 10 µM. 140,000 compounds, 0.21% hits. AID 817;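 active means z-score above 3 at both the 24 hr and the 30 hr optical density reads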;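 further: z-score against mean and SD of all compound wells on the same plate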
sdo1 rescue conf – confirmation of growth rescue in SDO1-depleted yeast, bone marrow failure; shares compounds with SDO1 yeast rescue; S. cerevisiae JHY4D (SDO1-depleted) growth rescue, OD600, 30 h; active compounds read high; efflux-deficient strain, SNQ2 and PDR5 mutated; OD recovery (concentration not given with the values); 440 compounds, 44% hits; AID 949;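 active means yeast growth recovered at 30 hours, either rising with dose fitted slope above 0.001 or with average optical density gain above 0.07, some results past the limit were not filed as active; inactive means growth falling with dose or no effect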;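 further: gain in OD600 from 0 h to 30 h averaged across all seven doses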
* = called active by the depositor; ? = inconclusive; / = not tested or not shown. Compounds with a hit are over-represented: about 1.4% of the library has one in this group of screens.

SMILES	IL1B NFkB pot	MRP-1 activ	NFkB transloc inh	MRP reversal	IL1B cytotox	SDO1 yeast rescue	sdo1 rescue conf
CC1=C(C(=O)NCc2ccc3c(c2)OCO3)C2(CCC(C)CC2)OC1=O (stereo not given)	/	-0.3	/	7.3	/	0.84	0.0686
CCOc1cc(C(=O)NCc2ccc(-c3nc4ccccc4o3)cc2)cc(OCC)c1OCC	8.7	-5.6	-10.3	/	25.8	1.21	0.0475
CCCCCCCCCCSc1n[nH]c(N)n1	/	-2.0	/	/	/	-1.86	/
Cc1ccc(Cn2c(Sc3nccc(C)n3)nc3c2c(=O)[nH]c(=O)n3C)cc1	4.6	-0.2	-4.6	15.1	8.5	1.61	0.0943*
COc1ccc(C(O)c2nc3ccccc3s2)cc1 (stereo not given)	-6.3	-1.2	6.3	-15.9	-31.0	10.2*	0.0532
Cc1nc2nc(C)c(CCC(=O)NC(C)c3ccc4c(c3)OCCO4)c(C)n2n1 (stereo not given)	22.8	-0.4	-22.8	-6.0	-0.4	1.99	0.0378
CCOC(=O)c1c(NC(=O)CSc2nncs2)sc(C)c1C	1.7	-4.9	-1.7	/	-28.9	0.62	0.0831
CC1CCc2c(sc(NC(=O)CSc3nnc(-c4ccccc4)o3)c2C#N)C1 (stereo not given)	/	-2.3	/	/	/	1.15	0.0914*
CCn1nnnc1SCC(=O)c1ccc2c(c1)OCCO2	-0.3	-0.5	0.3	-3.4	4.7	10.2*	0.0287
Cc1ccc(NC(=O)C2CCCO2)cc1[N+](=O)[O-] (stereo not given)	/	1.5	/	/	/	0.74	/
COc1c(/C=N/Nc2ccc([N+](=O)[O-])cc2[N+](=O)[O-])c(C)nn1-c1ccccc1	-0.8	-4.6	0.8	/	17.6	2.79	0.04
CCn1c(O)c(N=NC2=NC(=O)CS2)c2ccccc21	1.0	3.0	-1.0	/	17.2	15.9*	0.079
COc1cccc(S(=O)(=O)Nc2cccnc2)c1	12.3	-1.4	-12.3	4.8	-30.1	0.81	/
CCOC(=O)c1oc2ccccc2c1NC(=O)c1cccc(OC)c1OC	1.4	-4.7	-1.4	-27.5	-29.1	-0.23	0.0947*
Cc1cc(C)c(NS(=O)(=O)c2ccc(NC(=O)/C=C/C(=O)O)cc2)c(C)c1	/	0.4	/	/	/	0.41	/
CC(=O)c1ccccc1C(=O)NCc1cccnc1	/	-0.3	/	/	/	0.44	/
C=CC[C@H]1CC(Cc2ccccc2)=C[C@H](CC=C)N1	/	-2.2	/	/	/	-0.08	/
COc1ccc(C2C(C(=O)N3CCOCC3)=C(C)NC3=C2C(=O)CC(C)(C)C3)c(OC)c1 (stereo not given)	-2.8	-3.9	2.8	-6.9	-2.1	8.21*	0.0589
S=c1sc2c(N3CCOCC3)ncnc2n1-c1ccccc1	/	-1.8	/	3.6	/	7.63*	0.0293
Cn1c(=O)[nH]c(=O)c2c1nc(N1CCCC1)n2CCCSc1nnnn1-c1ccccc1	/	-3.2	/	/	/	2.35	0.101
O=C(CSC1=NCCS1)Nc1ccnc2ccccc12	/	-1.9	/	-3.3	/	-0.05	/
O=C(COc1ccccc1C(=O)N/N=C\c1ccc(O)c(O)c1)N/N=C/c1ccc(O)c(O)c1	/	-2.2	/	/	/	2.28	0.0464
O=S(=O)(Nc1cccnc1)c1ccc(Cl)c(C(F)(F)F)c1	11.3	-1.0	-11.3	4.5	-56.4	9.61*	0.058
O=[N+]([O-])c1cc(S(=O)(=O)N2CCCC2)ccc1N/N=C/c1cccs1	-48.2	-4.0	?	4.7	-67.7	1.52	0.0553
Cc1nnc(NC(=O)CSc2ncnc3scc(-c4ccccc4)c23)s1	8.9	-1.8	-8.9	/	-0.4	2.34	0.0868*
SMILES	IL1B NFkB pot	MRP-1 activ	NFkB transloc inh	MRP reversal	IL1B cytotox	SDO1 yeast rescue	sdo1 rescue conf
Cc1cc(C)n(CC(O)Cn2c3ccccc3c3ccccc32)n1 (stereo not given)	19.4	-2.2	-19.4	-16.9	-10.8	-1.49	/
CCOC(=O)c1c(NC(=O)CSc2nnnn2-c2ccc(OC)cc2)sc(C)c1C	-15.4	-3.2	15.4	-2.7	16.6	-1.27	/
CC(C)(C)NC(=O)NC(=O)COc1ccccn1	2.5	1.1	-2.5	6.5	7.6	3.23*	0.0556
Cc1[nH]n(-c2ccc(F)cc2)c(=O)c1C=Nc1ccc(S(=O)(=O)N(C)C)cc1	/	1.3	/	/	/	0.54	/
Cc1ccc(C(=O)CC(=O)COc2ccc(Cl)cc2)cc1	/	0.0	/	/	/	0.52	/
COc1ccc2c(Cl)c(C(=O)N/N=C/c3c(C)[nH]c4ccccc34)sc2c1	/	-2.4	/	/	/	-1.26	/
Cc1ccc(S(=O)(=O)N2CCCCC2)cc1NC(=O)COC(=O)Cc1c(F)cccc1Cl	/	-2.3	/	/	/	16.9*	0.0896*
CSc1ccc(-c2nnn(Cc3ccccn3)n2)cc1	10.7	-0.9	-10.7	15.7	-14.6	0.55	/
CCOC(=O)c1oc2ccccc2c1NC(=O)c1cccc(OC)c1	-2.3	1.8	2.3	1.5	10.7	-1.75	/
CCCCCCCCNC(=O)c1cnccn1	/	-2.0	/	/	/	9.37*	0.0526
Cc1cc(N)n(-c2nc(-c3cccnc3)nc3ccccc23)n1	-14.5	-1.0	14.5	/	-5.5	-0.79	/
CCOc1cc(C(=O)N2CCCC2)cc(OCC)c1OCC	-4.9	-0.5	4.9	1.4	13.7	1.79	0.0418
CCNc1nc(NCC)n2c(SCC(=O)N(CC)C3CCCCC3)nnc2n1	/	-3.3	/	/	/	-0.67	/
CCN(CC)S(=O)(=O)c1ccc(Cc2ncc(C(F)(F)F)cc2Cl)s1	13.1	0.4	-13.1	5.3	-10.4	12.1*	0.0764*
C=CCn1c(O)c(N=NC(=O)OCC)c2ccccc21	/	-1.6	/	/	/	0.17	/
Cc1cc(C(=O)COC(=O)c2ccccc2O)c(C)n1Cc1cccs1	-8.6	2.3	8.6	/	-0.7	0.38	/
COC(=O)c1ccc2[nH]c(C)cc(=O)c2c1	30.1	-2.7	-30.1	19.2	-18.0	5.96*	0.0388
CCc1ccccc1NC(=O)Cn1nc(C(F)(F)F)cc1C1CC1	-3.0	-0.8	3.0	/	-11.5	0.77	/
Cc1cc(OCC(=O)NCc2ccccn2)cc(C)c1Br	/	0.2	/	/	/	-0.34	/
COC(=O)CC1SC(=O)NC1=Nc1ccc(O)cc1 (stereo not given)	2.6	-1.9	-2.6	-2.6	-9.9	0.63	/
COc1cc(C(=O)N2CCC(C(=O)Nc3cccc(C(C)=O)c3)CC2)cc(OC)c1OC	/	-3.0	/	0.5	/	2.8	0.0591
N#CCCn1c(SCC(=O)Nc2ccc(N3CCOCC3)cc2)nc2ccccc21	/	0.0	/	/	/	-0.13	/

Assay outcomes deposited in PubChem BioAssay by several laboratories.
